# Results reported in ChEMBL document CHEMBL3988442, “University of Dundee, Small-Polar-MMV Screening Library” (2021).
# Hit rate of the full screen: of about 48,000 compounds, about 13,000 (27%) showed an effect of 50% or more. Some of the results follow.
# Test system: Wolbachia pipientis
# Test: Anti-Wolbachia Cell-Based Screen
# Format: functional
# Set-up: scale not given: in the data most compounds retested in dose-response had high values
# Settings: 5 µM
row,SMILES,Percent Effect [%]
1,O=C(c1ccc(Cl)cc1)N1CCC2(CC1)C(=O)Nc1ccccc12,0.2295
2,CC[C@@H](CO)NC(=O)c1cc(COc2ccc(OC)cc2Cl)[nH]n1,-9.741
3,CN1CCN(CC2CC2)C(=O)C12CCN(c1nccs1)CC2,-15.71
4,O=C(Nc1ccc2c(c1)OCO2)N1CCN(CCc2ccccc2)CC1,10.38
5,O=C(O)C(F)(F)F.O=C1COC2(CCN(c3cccc(F)c3)CC2)CN1Cc1ccccn1,-8.645
6,O=C(c1nc(=O)[nH][nH]1)N1CCC2(CCCCC2)C1,-9.423
7,Cc1ccc(S(=O)(=O)NCc2cccc(C(=O)N3CCCC3)c2)cc1F,110.6
8,Cc1nnn2c1COCC(CNCc1nccs1)C2.O=C(O)C(F)(F)F (stereo unspecified),-0.1911
9,CCOCC1CN(c2ccc(C)nn2)Cc2cnn(CC)c21.O=C(O)C(F)(F)F.O=C(O)C(F)(F)F (stereo unspecified),109.7
10,Cc1nn(C)c(C)c1OCC(=O)N1CCC(O)(C(F)(F)F)CC1,-15.17
11,O=C(c1scc2c1OCCO2)N1CCN(Cc2cccc(F)c2)CC1,-25.63
12,CC(C)CS(=O)(=O)CC(=O)N(C)Cc1ccc(OC(F)F)cc1,-10.21
13,CCC1CN(CC(=O)NCCC#N)CCO1 (stereo unspecified),-6.003
14,CN1CCCC(c2cccc(Cc3ccccc3Cl)n2)C1 (stereo unspecified),-5.601
15,O=C1CCOCCN1Cc1ccc(C(F)(F)F)c(F)c1,-2.892
16,Cc1nc(C(=O)Nc2cc(N3CCNC3=O)ccc2Cl)cs1,-12.33
17,Fc1ccc2c(c1)C(NCc1nnc3n1CCCCC3)CCCO2 (stereo unspecified),-5.807
18,Cc1cnc(-c2nc(O)c3c(n2)CN(C(=O)CC2CCCC2)CC3)cn1,148.5
19,N#Cc1cccc(C(=O)N2C[C@H]3CC[C@@H]2CN(C(=O)C2CCC2)C3)c1,-9.215
20,CNC(=O)Cc1ccc(-n2ccnc2-c2cccc(C(=O)O)c2)cc1,-25.18
21,CCCC(=O)N1CC[C@@H]2[C@H](CC1)N(Cc1cccnc1)CCS2(=O)=O.O=C(O)C(F)(F)F.O=C(O)C(F)(F)F,-5.055
22,COCc1cc(CNC(=O)c2cccc3c2OCC3)n[nH]1,-6.489

row,SMILES,Percent Effect [%]
1,COCCOc1ccc(NC(=O)N(CC2CCOC2)C2CC2)cn1 (stereo unspecified),-6.429
2,COc1ccc(N2CCN(C(=O)Cn3nccc3C)CC2(C)C)cc1,3.492
3,COC(=O)[C@H]1C[C@@H](O)CCN1S(=O)(=O)c1c(C)cc(OC)c(C)c1C,-13.15
4,Cn1cnc(S(=O)(=O)NCC2(O)CCc3ccccc3C2)c1 (stereo unspecified),-0.2896
5,Cn1ccnc1C(=O)N1CCC2(CCN2CC2CC2)C1.O=C(O)C(F)(F)F (stereo unspecified),-29.26
6,CNC(=O)[C@@H]1[C@@H](c2ccccc2)CN2CCN(Cc3ccco3)C[C@H]12,101.4
7,Cc1ncnc2c1CCN(c1ccccn1)CC2.O=C(O)C(F)(F)F,-1.048
8,O=C(Nc1ccc(CCN2CCSCC2)cc1)NC1CC1,-3.133
9,Cc1cccc(CN2CCC3(CC2)CN(c2cccnc2)C(=O)CO3)n1.O=C(O)C(F)(F)F.O=C(O)C(F)(F)F,90.31
10,Cc1nc(CN2C[C@@H]3CN(C(=O)c4ccoc4C)C[C@@H]3C2)cs1,104.4
11,COCCc1ncc(CN2CCC3(CCCN(CC4CC4)C3)C2)cn1 (stereo unspecified),106.1
12,CCOCC1CN(Cc2cccc(C#N)c2)Cc2nccn2C1.O=C(O)C(F)(F)F (stereo unspecified),5.676
13,CNS(=O)(=O)CCCN1CCN(C(C)c2cccnc2)CC1 (stereo unspecified),7.44
14,CC(C)Oc1ccc(CNC(=O)c2cc(C(N)=O)cs2)cc1F,-0.429
15,CCN(Cc1cccc(NC(=O)COCCOC)c1)C(C)=O,-8.699
16,O=C(c1cccs1)N1CCc2ncnc(C3CCOC3)c2CC1 (stereo unspecified),-39.43
17,NC(=O)CN1CCN(CC2CC2)c2ccccc21,-6.284
18,Cn1cc(CNCCC(=O)NCc2ccccc2)c(-c2cccnc2)n1,-3.655
19,CCn1cc(NC(=O)C2CCN(CC(=O)NC3CCCC3)CC2)cn1,91.7
20,Cn1ncc(NC(=O)Cn2cc(-c3ccc(F)cn3)cn2)n1,2.479
21,CC(SCC(=O)NCCC#N)c1ccc(Cl)cc1 (stereo unspecified),5.18
22,Cn1cncc1CNC1CC2(CCN(CC3CC3)CC2)c2ccccc21.O=C(O)C(F)(F)F.O=C(O)C(F)(F)F (stereo unspecified),-10.77

row,SMILES,Percent Effect [%]
1,COCc1cc(O)nc(C2CCCN(Cc3cccc(Cl)c3Cl)C2)n1 (stereo unspecified),101.5
2,CCOCCNS(=O)(=O)c1cc(C)c2nc(O)cc(C)c2c1,93.93
3,CC(=O)N1CC[C@@H]2CN(Cc3ccncc3)S(=O)(=O)[C@@H]2CC1.O=C(O)C(F)(F)F,-10.18
4,CCOc1ncccc1CNC(=O)Nc1ccccc1,95.65
5,N#CCCN(CC1CCOC1)S(=O)(=O)c1cccc(Cl)c1 (stereo unspecified),-9.345
6,O=C(c1ccc(Cl)cc1)N1CCn2c(nn(-c3ccncc3)c2=O)C1,118.8
7,CN(Cc1nnc2ccccn12)C(=O)CCC1CCCC1,-7.535
8,CCS(=O)(=O)N1CC[C@@H]2[C@H](CC1)N(Cc1cccc(C)n1)CCS2(=O)=O.O=C(O)C(F)(F)F,-2.049
9,Cc1c(C(=O)NC2CCCC2)nnn1-c1ccccc1,-16.4
10,Cc1ccsc1CNc1ccc(C(=O)N2CCNC(=O)C2)cn1,-3.195
11,CCOc1ccc(NC(=O)c2scnc2CC)cc1CO,-2.962
12,CCN(CC)Cc1cc(C(=O)N2CC(C)(C)[C@@](C)(O)C2)c(C)o1,-3.4
13,Cc1nn(C)c(N(C)C)c1CNCc1nnc2n1CCCCC2.Cl,5.74
14,COc1ccc(CNC(=O)C2(C#N)CCCC2)cc1,-22.34
15,CC(C)c1ncc2c(n1)CN(CC(=O)Nc1ccncc1)CC2,121.8
16,Cc1noc2nc(C3CCN(Cc4ccccn4)CC3)cc(C(F)F)c12,126.2
17,O=C1CC2(CCN(C(=O)C3CCCCC3)C2)Nc2ccccc2N1 (stereo unspecified),102.3
18,CNC(=O)c1ccc(CN(C)c2ccc(C(F)(F)F)cn2)cc1,22.77
19,CNS(=O)(=O)c1cccc(CNC(=O)c2cc(C)no2)c1,131.9
20,O=C(NCc1ccccc1)NCc1nc(-c2ccncc2)n[nH]1,100.9
21,CN1CCC(NC(=O)CCCc2cc(Cl)sc2Cl)C1=O (stereo unspecified),-5.326
22,Cc1nc(C2CCCN(C(=O)c3ccc(OCC4CC4)cc3)C2)no1 (stereo unspecified),-3.23

row,SMILES,Percent Effect [%]
1,COc1cccc(CN2CCCCCC2c2sccc2C)c1O (stereo unspecified),115
2,Cc1cccc(-c2noc([C@@H]3C[C@@H](O)CN3C)n2)c1,-0.5094
3,CCNC(=O)C1CCCN(Cn2nc(C(C)(C)C)ccc2=O)C1 (stereo unspecified),2.332
4,COCCn1c2c(ccc1=O)CCN(Cc1ccoc1)CC2,106.6
5,O=C(Cc1ccc(CO)cc1)N1CCN(c2ccccc2Cl)C(=O)C1,-19.49
6,COCc1nc2nc(O)c3c(n2n1)NC(=O)CC3c1ccccc1Cl (stereo unspecified),-6.394
7,N#Cc1cccc(CN2CCn3cc(CNC(=O)C4CCC4)nc3C2)c1,-7.661
8,O=C(CN1CCOc2ccc(Cl)cc21)NCc1ncc[nH]1,-5.45
9,CC1CN(S(=O)(=O)c2ccc(F)cc2)c2cccnc2O1 (stereo unspecified),-6.329
10,N#Cc1cccc(CN2C[C@@H](NC(=O)C3CC3)[C@H]3OCCC[C@H]32)c1,101.9
11,Cc1ncc2c(n1)C1(CCN(C(=O)C3CC3)CC1)OCC2.Cl,134.7
12,CCN(CC)C(=O)C1CCN(C(=O)Nc2cccnc2OC)CC1,6.94
13,Cn1nc2c(c1NC(=O)c1cccs1)CCC2,116
14,CN(Cc1cccc(CCN)c1)Cc1cccc2ncccc12,97.29
15,CC(C)[C@H]1CN(c2ccncc2)C[C@@H]1NC(=O)C1(C#N)CCOCC1,98.03
16,CCCN(Cc1cccc(OCCO)c1)Cc1ccccc1OC,8.157
17,Cc1nc[nH]c1CN(Cc1ccccc1)C1CC(C)(C)NC(C)(C)C1.O=C(O)CC(O)(CC(=O)O)C(=O)O,106.8
18,Cn1cnnc1C1CCN(C(=O)c2cc(-c3ccccc3)on2)CC1,84.11
19,Cc1nc(-c2ccsc2)ccc1C(=O)NCCN1CCOCC1,-7.078
20,CCC[C@@H]1CN(Cc2cc3c(cc2OC)OCO3)C[C@H]1C(=O)O,5.15
21,O=S(=O)(c1ccccc1)N1CCN(CCn2ccnc2)CC1,-17.14
22,Cc1nc(C)n(CC2CCCN2c2ncnc3ccsc23)n1 (stereo unspecified),106.3

row,SMILES,Percent Effect [%]
1,CC(C)(C)C(=O)NCCC(=O)NC(C)(C)c1ccc2c(c1)OCCO2,1.419
2,O=C(Cc1ccco1)N1C[C@@H]2COC[C@]2(COCC2CCOCC2)C1,-6.133
3,CCNC(=O)c1ccc(CNCc2c(C)nn(C)c2N(C)C)cc1,0.7448
4,CCc1nc(CN2CCCN(C(=O)c3occc3C)CC2)cs1,10.15
5,O=C(CCc1ccsc1)Nc1cnccc1O,9.927
6,CC1CCCN(C(=O)CCNS(=O)(=O)c2cccnc2)C1 (stereo unspecified),5.119
7,COCCN1CC2(CCCN(C(=O)CCCc3cccs3)C2)CCC1=O (stereo unspecified),-3.205
8,CNC(=O)[C@H]1C[C@@H]2CN(Cc3ccccc3)C[C@H]1O2.O=C(O)C(F)(F)F,106.1
9,COCCCn1ccc(NC2CCSCC2)n1,-2.987
10,CCNC(=O)O[C@H]1COCCN(c2nc3ccccc3s2)C1,2.544
11,CN(Cc1ccc(C(=O)NCC2COCCO2)c(=O)[nH]1)CC(C)(C)C (stereo unspecified),-4.558
12,CS(=O)(=O)CCC(=O)NC(c1ccc(F)cc1)C(F)(F)F (stereo unspecified),-10.12
13,CCN(Cc1ccoc1)C(=O)c1cc2c(c(S(N)(=O)=O)c1)CCC2,-33.33
14,O=C(CCn1cncn1)NCC(c1ccco1)N1CCCC1 (stereo unspecified),144.5
15,Cc1noc(C)c1CCC(=O)N1CCCN(Cc2cscn2)CC1,-9.58
16,Fc1cccc(-n2cc(CN3CCCCC3CCn3ccnc3)cn2)c1 (stereo unspecified),-14.22
17,N#Cc1cccnc1N1CCC(c2nc(C(F)(F)F)c[nH]2)CC1,-10.33
18,CN(C)CCn1ccnc1C1CCN(C(=O)CCc2ccncc2)CC1,-7.346
